Screens as filed in PubChem BioAssay.
NPC1 prom act = activates the NPC1 promoter; hit rate 2.4% among 320,000; AID 485313; Potency, µM (highest dose often 9.22 µM), for inactives: at the top dose activation, usual class: activators; Huh7 NPC1 promoter luciferase reporter, 24 h; note: % of control where 0% means no effect; nearly all actives have a fitted effect of over 60% in size
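Stably transfected Huh7 (NPC1 promoter→luciferase), 1500 cells/well in Opti-MEM + 10% FBS, 2 h settle, then compound 24 h at 37 °C. Luminescence after 10 min with Amplite reagent.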
SMN2 splice enh = enhancers of SMN2 splice variant expression. hit rate 2.8% among 210,000. HEK293 SMN2-luciferase splicing reporter, luminescence, 30-36 h. Potency, µM (titrated, usually from 46.1 µM), inactives show at the top dose activity change, positive = activation, actives largely listed as activators. AID 1458; note: % of control where 0% means no effect; nearly all actives have a fitted effect of over 55% in size
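HEK293 cells carry an SMN2 […]–luciferase reporter in which exon 7 inclusion puts luciferase in frame. Cells were plated 10-12 h before compound addition, then incubated 30-36 h at 37C. ONE-Glo luminescence was read; sodium butyrate at 4.5 mM final served as control.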
Rab9 promoter act = Rab9 promoter activation. Huh7 Rab9 promoter-luciferase reporter, luminescence, 24 h. Potency, µM (titrated, usually from 9.22 µM), for the others: top-dose activation, negative = inhibition, hits mostly activators. hit rate 2.8% among 320,000. AID 485297; note: % of control where 0% means no effect; nearly all actives have a fitted effect of over 60% in size
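Huh7 cells stably carrying a Rab9 promoter-luciferase reporter, 1500 cells per well in OP-MEM I with 10% FBS, treated with compound 24 hours at 37C. Luciferase activity read by luminescence after 10 minutes with Amplite reagent.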
ELG1 DNA repair = blocks ELG1-dependent DNA repair in HEK293T cells | HEK293T ELG1-luciferase reporter, luminescence, 16 h; DNA damage induced by 5-fluorouridine | Potency, µM (series often up to 46.1 µM), for the others: at the top dose activity change, negative = inhibition, usual class: inhibitors | hit rate 2.3% among 330,000; note: % is set by controls: 0 for no effect and ±100 for the full control effect; nearly all actives have a fitted effect of over 55% in size
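5-Fluorouridine DNA damage + compound/DMSO, 2,000 cells/well, 16 h, 37 °C/5% CO2. ONE-Glo, 30 min RT, luminescence. Readout = decrease in reporter signal.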
ELG1 genotox = induces genotoxicity in HEK293T cells with luciferase-tagged ELG1 | HEK293T ELG1-luciferase reporter, luminescence, 16 h | AID 504466 | hit rate 1.3% among 330,000 | Potency, µM (doses to about 46 µM), inactives show top-dose activity change, positive = activation, hits mostly activators; note: % of control where 0% means no effect; nearly all actives have a fitted effect of over 60% in size
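HEK293T cells expressing luciferase-tagged ELG1 were exposed to compound or DMSO vehicle for 16 hr at 37 °C and 5% CO2. Luciferase activity was then measured with ONE-Glo after 30 min at room temperature.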
FLuc counter = counter-screen for miR-21 project: firefly luciferase inhibitors or activators | P08659 | purified FLuc, Km substrates, luminescence inhibition | hit rate 6.9% among 360,000 | Potency, µM (titrated, usually from 57.5 µM), for the others: at the highest dose activity change, negative = inhibition, most hits filed as inhibitors;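 note: plate controls were vehicle for no effect and reference inhibitor for full effect; nearly all actives have a fitted effect of over 55% in size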
Target sequence (P08659 whole entry, looked up): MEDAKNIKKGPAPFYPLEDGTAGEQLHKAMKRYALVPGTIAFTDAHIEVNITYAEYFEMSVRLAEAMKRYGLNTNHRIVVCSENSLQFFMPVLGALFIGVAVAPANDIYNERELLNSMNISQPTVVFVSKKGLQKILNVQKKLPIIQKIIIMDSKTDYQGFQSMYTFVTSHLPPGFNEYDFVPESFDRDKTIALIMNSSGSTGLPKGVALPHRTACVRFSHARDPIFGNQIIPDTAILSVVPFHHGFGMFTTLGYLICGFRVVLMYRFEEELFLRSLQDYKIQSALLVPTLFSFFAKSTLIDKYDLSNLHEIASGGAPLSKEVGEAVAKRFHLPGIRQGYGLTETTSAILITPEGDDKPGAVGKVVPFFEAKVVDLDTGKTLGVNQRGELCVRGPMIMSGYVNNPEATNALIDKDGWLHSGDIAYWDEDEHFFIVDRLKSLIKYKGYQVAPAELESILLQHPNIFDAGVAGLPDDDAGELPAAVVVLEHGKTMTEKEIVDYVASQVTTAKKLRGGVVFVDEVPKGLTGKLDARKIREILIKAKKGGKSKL
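Purified P. pyralis luciferase, 10 nM final, with Km-level 10 uM D-luciferin and 10 uM ATP in 50 mM Tris acetate pH 7.5, 10 mM Mg acetate, 0.01% Tween-20, 0.05% BSA; 6-point qHTS titration about 60 µM downward; luminescence read.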
* marks the source's active call; other numbers are inactive results; ? = inconclusive; . = no result given; [ ] = another dose, or the depositor's remark. Rows were chosen to be rich in hits. Some 9.3% of all compounds tested hit in one or more screens of this group. Calls come from the whole dose curve; as a rule, active = well fitted curve in the direction sought with a large enough effect; inconclusive = small, poorly fitted or top-dose-only effect, or another doubt; inactive = no such curve, though single readings can be large; an effect the other way counts as inactive or inconclusive. Potency is the fitted concentration of half-maximal effect.

SMILES | NPC1 prom act | SMN2 splice enh | Rab9 promoter act | ELG1 DNA repair | ELG1 genotox | FLuc counter
CCc1sc(C(=O)Nc2cccnc2)cc1Br | ? | . | ? | ? | ? | 11µM*
O=C(Nc1ccc2c(c1)OCO2)c1cc(-c2ccc(Br)cc2)on1 | . | -2% | . | . | . | -2%
COc1ccc2c(c1)c(=O)oc1cc(OCC(=O)N3CCc4ccccc4C3)ccc12 | -1% | -30% | 8% | -18% | 2% | ?
COc1cccc(C(=O)N/N=C(/c2ccccc2)c2ccccn2)c1 | -18% | -53% | -16% | 23% | 0% | 19µM*
CC(C)[C@H](NC(=O)C1CCN(S(=O)(=O)c2ccccc2)CC1)C(=O)NCc1ccc(F)cc1 | -2% | . | 7% | -5% | -7% | 2%
Cc1nn(CCCC(=O)Nc2ccccc2C(F)(F)F)c(=O)c2nn(-c3ccccc3)c(C)c12 | . | . | . | . | . | 0%
COc1ccc(Oc2ccc(N/C=C3/CCCC3=O)cc2)cc1 | -2% | -10%[1.84 µM] | 13% | 2% | 1% | 0%
CCCC(=O)Nc1ccc(NC(=O)c2cc3ccccc3o2)c(OC)c1 | 4µM* | . | 2.5µM* | 0% | 18% | ?
O=C(NCc1ccccc1)C1CCCN(S(=O)(=O)c2ccc(F)cc2)C1 (configuration not stated) | 1% | . | -1%[1.84 µM] | -10% | -2% | -1%
COc1cc2cc(CN(Cc3cccs3)C(=S)Nc3ccccc3)c(=O)[nH]c2cc1OC | -3% | -19% | 2% | 8.2µM* | -5% | 4%
N#Cc1cccnc1Nc1ccc(Cl)cc1 | 10% | -11% | 0% | 10% | 2% | 2%
Cc1c(C(=O)Nc2nc3ccccc3[nH]2)oc2c(Cl)cccc12 | 13% | ? | 24% | ? | ? | -16%
Oc1ccccc1-c1ccn[nH]1 | . | . | . | ? | 3% | .
CCOC(=O)c1[nH]c(C)c(C(=O)Nc2ccccc2F)c1C | -26% | 5µM* | -7% | ? | ? | ?
COc1ccc(OCC(=O)Nc2ccc3c(c2)CCC3)cc1 | -6% | . | 16% | 19% | -1% | .
N#Cc1c(NC(=O)c2ccco2)sc2c1CCC2 | -6% | . | 5% | ? | -1% | -1%
O=C(NC1CCCC1)c1ccc(COc2ccccc2Br)o1 | 2% | . | 6% | 0% | 0% | 7%
O=C(CSc1ccc(F)cc1)Nc1ccc(Br)cc1 | ? | ? | 2.8µM* | ? | ? | 13µM*
Cc1[nH]cnc1C(=O)N/N=C/c1c(Cl)cccc1Cl | ? | . | ? | ? | 24% | 15µM*
c1ccc(OCCOc2ncnc3ccccc23)cc1 | 3.5µM* | 3% | 4µM* | ? | ? | ?
Cc1c(C(=O)Oc2cc(N)n(S(C)(=O)=O)n2)cccc1[N+](=O)[O-] | 1% | 0% | 3% | 5% | 0% | 21µM*
CC(=O)N1N=C(c2ccc(C)cc2)OC1c1ccc(C(C)C)cc1 (configuration not stated) | 2.5µM* | ? | 2.5µM* | ? | ? | 3µM*
COc1ccc(/C=C/c2cc(OC)c(OC)cc2CC[N+](C)(C)C)cc1 | . | 0% | . | . | . | .
Cc1cccc(C(=O)OCC(=O)c2ccc3c(c2)OCO3)c1O | 0.45µM* | . | 1.4µM* | ? | 2.6µM* | 0.38µM*
O=C(c1cccs1)N1CCc2ccccc21 | ? | 14µM* | ? | ? | ? | 27µM*
SMILES | NPC1 prom act | SMN2 splice enh | Rab9 promoter act | ELG1 DNA repair | ELG1 genotox | FLuc counter
CCN(CC)S(=O)(=O)c1cccc(-c2nnc(SCc3nc4ccccc4s3)o2)c1 | 14% | -45% | ? | ? | 3% | 15µM*
Cc1ccccc1N=C/C=C1/C=C(c2ccccc2)OC(C)(C)O1 | -2% | -4% | -3% | 13µM* | -7% | -11%
COc1ccc(Cl)cc1NC(=O)c1cc2c(=O)n3ccccc3nc2s1 | . | -6% | . | . | . | -9%
O=C(Nc1nc2ccccc2[nH]1)C1CCN(C(=O)c2ccc(F)cc2)CC1 | -4% | . | -1% | 14% | -2% | -14%
N/C(=N\OC(=O)CCCOc1ccccc1)c1ccccn1 | 5% | 3% | 9% | ? | 10% | 17µM*
O=C(NNC(=O)c1cc(-c2ccco2)nc2ccccc12)c1ccccc1 | -2% | . | 3% | ? | -5% | 19µM*
Cc1nnc(S(=O)(=O)c2ccc(N=Nc3c(N)nc(N)nc3N)cc2)s1 | . | 16%[9.22 µM] | . | . | . | .
Cc1ccc(-n2c(SCc3ccc([N+](=O)[O-])cc3)nc3ccccc3c2=O)cc1 | 1% | -1% | -3% | -26% | -1% | -1%
O=c1[nH]c(N/N=C/c2ccccc2)nc2ccccc12 | 3.2µM* | 14µM* | 2.2µM* | ? | 2.3µM* | 6µM*
COc1cc(/C=C2/C(=O)N(c3ccc(Br)cc3)N=C2C)cc([N+](=O)[O-])c1O | 2% | . | 5% | 5% | 1% | ?
CCOc1ccc(C(=O)NCC(c2ccc3c(c2)OCO3)N2CCN(c3ccc(F)cc3)CC2)cc1 (configuration not stated) | . | . | . | . | . | -1%
Cc1ccc(-c2nnc(NC(=O)c3ccco3)s2)cc1 | 2.2µM* | . | 2.2µM* | ? | 4.6µM* | 1.5µM*
CC1CC(=O)c2cnc(Nc3ccccc3)nc2C1 (configuration not stated) | 3.2µM* | 11µM* | 3.5µM* | ? | 5.8µM* | 9.5µM*
CCOc1cc(-c2cc(-c3ccc(C)o3)nc(N)c2C#N)ccc1O | 2% | 28% | -2% | 16µM* | 4% | -2%
CS(=O)(=O)N1CCN(c2ccccc2NC(=O)c2ccc(-c3ccc(Br)cc3)o2)CC1 | 1% | -13% | 3% | 15µM* | -12% | -12%
COc1ccc(CC(=O)NC2CC(=O)N(c3cccc(F)c3)C2)cc1OC (configuration not stated) | . | . | . | . | . | -4%
CCOc1cccc(-c2nnc3sc(-c4cc(OC)c(OC)cc4OC)nn23)c1 | -1% | -6% | -2% | -2% | 4% | 0%
O=C(Nc1ncc(Cc2ccc(Cl)cc2)s1)c1ccc2c(c1)CC(c1ccccc1)OC2=O (configuration not stated) | . | -6% | . | . | . | 0%
C=CCNC(=O)C1CC(=O)N(c2ccc(OCc3ccc(F)cc3)cc2)C1 (configuration not stated) | 1.1µM* | . | 1.4µM* | ? | 18µM* | 7.6µM*
COc1ccc(C(=O)/C=C2/Sc3cc4c(cc3N2C)OCO4)cc1 | 17% | . | ? | ? | ? | ?
COc1ccc(S(=O)(=O)Nc2cccc3c2O[C@@H](CN(C)Cc2ccc(C(=O)O)cc2)[C@@H](C)CN([C@H](C)CO)C3=O)cc1 | . | . | . | 11% | 3% | .
